Screening data: PubChem BioAssay, National Center for Advancing Translational Sciences (NCATS)
An excerpt weighted towards active compounds, which were near 1.9% of everything screened.
CXXC DNA block: qHTS Fluorescence Polarization Assay for Inhibitors of MLL CXXC domain - DNA interaction; Histone-lysine N-methyltransferase 2A (Homo sapiens), Q03164; 290,000 tested, 0.037% active; MLL-CXXC / FITC-HOXA9 DNA fluorescence polarization; Potency, µM (doses to about 115 µM), for inactives: at the highest dose activity change, negative = inhibition, actives largely listed as inhibitors; AID 2662, 2010; active = well fitted inhibition curve with a large enough effect in the polarisation, with a control signal flat, not every such curve was filed as active; inconclusive = small, poorly fitted or top-dose-only effect, or effect the other way, or a change in a side signal; inactive = no such curve, though single readings can be large or run the other way; the % refers to the polarisation; note: potency is the fitted concentration of half-maximal effect
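Steps: dispense CXXC domain solution (7 uM) → pin compounds or unlabeled HOX-A9 DNA control → 5 min ambient → add FLSN-HOX-A9 solution (50 nM) → spin → 30 min ambient → fluorescence polarization. Tris pH 7.5/NaCl/DTT/BSA buffer.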
ClpP mod: qHTS Assay for Activators of ClpP; purified B. subtilis ClpP, FRET peptide cleavage, 20 min; Potency, µM (doses to about 57.5 µM), for inactives: at the top dose activity change, negative = active; 340,000 tested, 1.9% active; active = well fitted falling curve with a large enough effect; inconclusive = small, poorly fitted or top-dose-only effect; inactive = no such curve, though single readings can be large or run the other way; note: potency is the fitted concentration of half-maximal effect; the source files actives as falling curves though it sought activators and does not explain the sign; nearly all actives have a fitted effect of over 65% in size
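ClpP 10 microg/mL final, pH 8 Tris/KCl buffer with BSA, glycerol, Tween-20; compound pinned in; FRET-FV substrate; RT 20 min; Ex320/Em430; ΔFRET vs ADEP 5.8 microM, DMSO, no enzyme.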
Epigenetic derep: Quantitative High-Throughput Screen for Regulators of Epigenetic Control; murine LDR cells, GFP reporter derepression, 30 h; Potency, µM (titrated, usually from 53.9 µM), without a hit: top-dose GFP activation, usual class: activators; 280,000 tested, 0.2% active; AID 1865, 2009; active = well fitted activation curve with a large enough effect; inconclusive = small, poorly fitted or top-dose-only effect; note: potency is the fitted concentration of half-maximal effect; % of control where 0% means no effect; nearly all actives have a fitted effect of over 60% in size
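Murine LDR cells bearing a silenced CMV-driven GFP reporter were exposed to compound for 30 h at 37 C. After PBS washes, GFP-positive cells (20-120 um objects) counted by laser-scanning microplate cytometry.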
PINK1 modulator: A Quantitative High throughput Screen to Identify Chemical Modulators of PINK1 Expression. PINK1 immunofluorescence, high-content cytometry, 24 h. Potency, µM (highest dose often 76.6 µM), for the others: at the highest dose activation (PINK1 increase), actives largely listed as activators. 410,000 tested, 0.2% active. AID 624263, 2012; active = well fitted activation curve with a large enough effect; inconclusive = small, poorly fitted or top-dose-only effect; cell line not stated here; note: potency is the fitted concentration of half-maximal effect; % of control where 0% means no effect; nearly all actives have a fitted effect of over 65% in size
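A stable cell line was treated with compounds at 5 concentrations for 24 hours, with CCCP as control. PINK1 levels and mitochondrial localization were measured by immunofluorescence with mitochondrial, cell and nuclear markers after fixation, read by laser-scanning cytometry.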
Menin MLL FP TR: qHTS Assay for Inhibitors Targeting the Menin-MLL Interaction in MLL Related Leukemias: Competition With Texas Red Labeled MLL-derived Mutant Peptide; O00255; Potency, µM (series often up to 61.6 µM), inactives show top-dose FP activity change, negative = inhibition, most hits filed as inhibitors; 270,000 tested, 0.23% active; Menin + Texas Red MLL mutant peptide, fluorescence polarization; active = well fitted inhibition curve with a large enough effect in the polarisation, with a control signal flat, not every such curve was filed as active; inconclusive = small, poorly fitted or top-dose-only effect, or effect the other way, or a change in a side signal; inactive = no such curve, though single readings can be large or run the other way; the % refers to the polarisation; note: potency is the fitted concentration of half-maximal effect; % of control where 0% means no effect
Menin MLL FP FL: qHTS Assay for Inhibitors Targeting the Menin-MLL Interaction in MLL Related Leukemias: Competition With Fluorescein Labeled MLL-derived Peptide | 290,000 tested, under 10 active | FP activity change, % at 61.4 µM | Fluorescence polarization, fluorescein-MLL peptide displacement from menin; active = well fitted curve in the direction sought with a large enough effect in the polarisation, not every such curve was filed as active; inconclusive = small, poorly fitted or top-dose-only effect, or effect the other way, or a change in a side signal; inactive = no such curve, though single readings can be large or run the other way; the % refers to the polarisation; note: % of control where 0% means no effect
Active calls of the source: *; u = inconclusive; x = no result shown; ! = not active in a repeat; [ ] = another dose, or the depositor's remark.

SMILES	CXXC DNA block	ClpP mod	Epigenetic derep	PINK1 modulator	Menin MLL FP TR	Menin MLL FP FL
Cc1cnc(-n2ncc(C(=O)NCC(C)(C)N3CCOCC3)c2C(C)C)nc1-c1ccc(F)cc1	x	x	x	-0.1%	x	x
Cc1cc(C)nc(N2CCCC(C(=O)NCCc3ccc(F)cc3)C2)n1 (stereo unspecified)	11.1%	11.2µM*	-2.0%	-3.4%[38.3 µM]	-4.0%	-0.5
COc1ccc(-c2nc3cc(F)ccc3cc2CN(C(=O)c2cccs2)C2CC2)cc1	x	x	x	-0.1%	x	x
C=COC(=O)CSc1nc(-c2cccs2)ccc1C#N	30.2%	28.2µM*	-6.1%	4.8%[38.3 µM]	u	17.8
CCOc1ccc(N2CC(C(=O)Nc3ccc(OC)c(S(=O)(=O)N4CCCCC4)c3)CC2=O)cc1 (stereo unspecified)	-11.6%	28.2µM*	-4.2%	3.0%	-6.6%	-11.8
COc1cc2[nH]c3c(=O)n(CCN4CCCCC4)cnc3c2cc1OC	0.2%	14.1µM*	-0.4%	-1.0%	-6.2%	2.2
COc1ccc(-c2nnc(SCC(=O)Nc3ccc(F)cc3)s2)cc1	x	14.1µM*	1.4%	0.1%	x	x
O=C(NC1CCCCNC1=O)c1ccc(Cl)cc1 (stereo unspecified)	-6.8%	28.2µM*	1.4%	-1.5%	-0.3%	-1.4
O=C(CCc1ccccc1)NCCCNC(=O)CCc1ccccc1	x	1.8%	x	1.3%	x	x
C=C1c2ccccc2O[C@H](C(=O)OCC)[C@@H]1C1CCCCC1 (tested in a mixture with another compound)	x	x	-2.1%	x	-13.8%[94.6 µM]	5.1[94.6 µM]
O=Cc1c2[nH]c3ccccc3c2cc2[nH]c3ccccc3c12	x	x	12.6µM*!	x	u	u
O=C(c1c[nH]c2ccc(S(=O)(=O)N3CCOCC3)cc2c1=O)N1CCCC1	2.6%	7.94µM*	0.8%	1.5%	-0.1%	0.2
COC(=O)CN1C(=O)S/C(=C/c2ccc(N3CCCCC3)o2)C1=O	u	5.0%	u	8.91µM*	u	u
Cc1cc(C)c(N(Cc2ccccc2)S(=O)(=O)c2ccc(OCCNC(=O)c3cc4ccccc4o3)cc2)c(C(=O)NO)c1	x	x	x	x	24.7%	3.5
COc1cc(OC)c(-c2oc3ccccc3c(=O)c2O)c(OC)c1	x	28.2µM*	x	14.9%	x	x
Cn1nccc1C(=O)NCC1CCC2(CCN(Cc3ccc(-c4ccc(Cl)cc4)o3)CC2)O1 (stereo unspecified)	x	x	x	-1.0%	x	x
C=C1c2cc(OC)ccc2NC(=O)N1CC	-24.1%	3.16µM*	0.9%	-1.0%	26.0%	2.0
Cc1cccc(N(C(=O)CCC(=O)Nc2cc(C)on2)C(C(=O)NC2CCCC2)c2ccc(C)o2)c1 (stereo unspecified)	1.9%	-3.3%	-5.8%	-2.0%	u	1.1
Cc1ccc(C(=O)Nc2cccc(-c3nc(CNC(=O)[C@@H]4C[C@@H](C)NC(=S)N4)c(C)o3)c2)s1	x	x	x	0.5%	x	x
CCOC(=O)c1[nH]c2ccc(C)cc2c1N	1.9%	25.1µM*	3.5%	-4.4%[38.3 µM]	-1.0%	-0.2
COc1ccc2[nH]c(=O)c(C(=O)O)cc2c1	2.6%	x	1.1%	1.9%	5.0%	0.5
CN(C)c1ccc(/C=C/c2ccnc3c(Cl)cccc23)cc1	x	-1.5%	x	x	x	x
O=C(c1cn(C2CCCN(Cc3cccc(Oc4ccccc4)c3)C2)nn1)N1CCCC1 (stereo unspecified)	x	x	x	-0.4%	x	x
CC1(C)CC2CC(C)(CN2C(=O)COC(=O)c2ccc(O)cc2O)C1 (stereo unspecified)	x	-0.5%	x	1.0%	x	x
CCOc1cc(-c2nnc(-c3ccco3)o2)cc(OCC)c1OCC	-4.2%	22.4µM*	-1.1%	11.6%[38.3 µM]	-2.3%	5.0
SMILES	CXXC DNA block	ClpP mod	Epigenetic derep	PINK1 modulator	Menin MLL FP TR	Menin MLL FP FL
Fc1ccccc1COc1ccc(Br)cc1CNCc1ccncc1	-19.8%	0.9%	-4.3%	1.1%	u	-1.0
O=C(CCc1nc(-c2ccccc2)c(-c2ccccc2)o1)OCc1ccc(Br)cc1	-3.4%	28.2µM*	0.7%	-1.2%[38.3 µM]	0.0%	-2.3
CCOC(=O)c1sc(C)c2c1NC(C)(c1cccs1)NC2=O (stereo unspecified)	5.1%	28.2µM*	-1.1%	-2.8%[38.3 µM]	-10.5%	2.3
CCOC(=O)C(C)Sc1nc(-c2cccs2)ccc1C#N (stereo unspecified)	0.5%	12.6µM*	1.0%	7.4%	u	10.9
CC1(C)CC(=O)c2cc(C(=O)NCCc3ccccc3)c(=O)[nH]c2C1	x	-17.7%	x	1.6%	x	x
COC(=O)c1ccc2nc(NC(=O)C(C)C)sc2c1	4.8%	x	0.8%	7.2%	15.9%	3.7
Cc1cc(C)c2c(=N)c3ccccc3n(CCCCCCCCn3c4ccccc4c(=N)c4c(C)cc(C)nc43)c2n1	x	31.6µM*	x	-1.7%	x	x
CCOc1ccccc1NC(=O)CCc1c(C)nc2c3cccnc3nn2c1C	x	28.2µM*	-0.1%	-0.9%	x	x
COc1ccc(C(=O)N2CCOc3ccc(CN4CCN(c5ccccn5)CC4)cc3C2)o1	x	x	x	-0.6%	x	x
CC(NC(=O)c1ccco1)c1nnc2n1CCN(Cc1cccc(Cl)c1)CC2 (stereo unspecified)	x	x	x	-0.5%	x	x
Cc1ccc(-c2cc(C(=O)NCCc3ccccn3)c3ccccc3n2)c(C)c1	12.8%	28.2µM*	-1.0%	1.2%	-9.3%	-1.6
Cc1ccc(CNc2oc(-c3ccc(COc4ccc(C)cc4)o3)nc2C#N)cc1	x	25.1µM*	-0.8%	0.3%	x	x
Cc1ccc(S(=O)(=O)N2CCN(c3nc(-c4ccc(CN5CCNCC5)s4)nc4ccccc34)CC2)cc1	x	-12.9%	x	-0.7%	x	x
Cc1ccc(/C=c2\sc3nc(-c4cccnc4)nn3c2=O)cc1	u	14.1µM*	-1.1%	6.0%	u	u
O=C(Nc1ccc(F)cc1)Nc1nnc(-c2ccncc2)s1	34.1%	-7.2%	-0.9%	2.8%[38.3 µM]	-18.7%	0.0
C1=Cc2ccccc2/C1=C\c1cccc(/C=C2\C=Cc3ccccc32)c1	x	-0.4%	x	0.1%	x	x
Nc1ccc(/C=C/c2ccnc3ccccc23)c(N)c1	x	-1.3%	x	x	x	x
O=C(NCCc1nnc2n1CCN(Cc1ccc(F)cc1)CC2)c1ccc(F)cc1	x	x	x	-0.1%	x	x
Fc1ccccc1-c1nc(NCCCN2CCOCC2)c2ccccc2n1	-7.2%	-5.0%	0.0%	-0.1%	-5.6%	-2.6
C=CCSc1nnc(-c2sc(-c3ccccc3)nc2C)n1C	2.8%	35.5µM*	0.0%	x	-13.9%	2.2
